# Screening results as filed in PubChem.
# MARV entry inh – inhibitors of Marburg virus binding or cell entry | Marburg virus pseudotyped entry inhibition, cell reporter | Potency, µM (highest dose often 37.8 µM), inactives show top-dose activity change, negative = inhibition, hits mostly inhibitors | actives 1.8% (n = 300,000); calls by dose curve; tested in HEK293 cells; note: potency is the fitted concentration of half-maximal effect; % is set by controls: 0 for no effect and ±100 for the full control effect
# Lassa entry inh – blocks Lassa virus binding to or entry into cells. Potency, µM (titrated, usually from 37.9 µM), for inactives: at the top dose activity change, negative = inhibition, usual class: inhibitors. Lassa virus pseudotype entry inhibition, cell reporter. actives 1.2% (n = 300,000). AID 540256; calls by dose curve; tested in HEK293 cells; note: potency is the fitted concentration of half-maximal effect; % is set by controls: 0 for no effect and ±100 for the full control effect; nearly all actives have a fitted effect of over 50% in size
# FMDV inh – antivirals against foot and mouth disease virus. actives 1.2% (n = 410,000). AID 1159524. FMDV antiviral cell-based qHTS. Potency, µM (titrated, usually from 57.9 µM), for the others: top-dose activity change, negative = inhibition, hits mostly inhibitors; calls by dose curve; tested in HEK293T cells; note: read-out not given here; potency is the fitted concentration of half-maximal effect; % is set by controls: 0 for no effect and ±100 for the full control effect; nearly all actives have a fitted effect of over 45% in size
# SARS PLP yeast – blocks SARS-CoV papain-like protease in a yeast assay; S. cerevisiae expressing SARS-CoV PLpro, growth rescue; Potency, µM (highest dose often 32.9 µM), for the others: at the top dose activity, positive = growth rescue, usual class: activators; actives 0.19% (n = 330,000); AID 485353; calls by dose curve; note: potency is the fitted concentration of half-maximal effect; 0% is about no effect; nearly all actives have a fitted effect of over 55% in size
# HCMV inh – human cytomegalovirus inhibition. HFF cells, HCMV-luciferase reporter, 72 h; active compounds read low. activity change, negative = inhibition, % at 57.5 µM. actives 4.5% (n = 410,000). AID 1259415; in the data active = activity change below about -60%; inconclusive = no clear call, values can overlap the other calls; inactive = above about -39%; note: % is set by controls: 0 for no effect and ±100 for the full control effect
#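 After 16 h attachment at 37C, HFF cells received test compound and HCMV-luciferase (1 PFU/cell); reporter luminescence read 72 h later, data normalized against buffer-only and known inhibitor Salinomycin.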
# HCV inhibitor – HCV inhibition | actives 3.4% (n = 340,000) | Potency, µM (series often up to 41.8 µM), without a hit: at the highest dose activity change, negative = inhibition, most hits filed as inhibitors | Huh7.5.1 HCVcc-Cre infection, luciferase reporter, 44 h | AID 651820; active = well fitted inhibition curve with a large enough effect; inconclusive = small, poorly fitted or top-dose-only effect, or another doubt; inactive = no such curve, though single readings can be large or run the other way; note: potency is the fitted concentration of half-maximal effect; % is set by controls: 0 for no effect and ±100 for the full control effect
#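 Luciferase read-out (15 sec integration) after a 15 min room-temperature substrate step quantifies HCVcc-Cre infection. Cells, 1,000 per well, had compound added 4 h post-plating, then virus at ~0.5 moi, and were cultured 44 h.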
# Starred values were filed as active, the others as inactive; ? = inconclusive; nt = no result given; ! = not active in a repeat; [ ] = dose if it differs, or a comment. The list is not random: actives were taken first. Their share in the collection is about 8%.
SMILES,MARV entry inh,Lassa entry inh,FMDV inh,SARS PLP yeast,HCMV inh,HCV inhibitor
O=C(c1cccc(Oc2ccccc2)c1)N1CCN(c2ccccn2)CC1,?,?,-13%,-2%,-72*,?
CCOc1ccccc1C(=O)Nc1nn[nH]n1,10%[46.1 µM],?,-6%,-1%,?,3.2µM*
Cc1c(Cl)cccc1NC(=O)Cn1nnc(-c2nc(-c3ccccc3)no2)c1N,nt,15%[46.1 µM],2%,nt,-11,nt
Cc1ccc(C)c(OC(=O)CSc2nnc(-c3ccc4c(c3)OCO4)o2)c1,2%[46.1 µM],7%[46.1 µM],0%,nt,-1,nt
Cc1ccc(S(=O)(=O)Nc2c(C)nn(C)c2C)cc1,-10%,-23%,nt,1%,3,-20%
Cc1ccccc1CNC(=O)C(=O)NCCC1CCCCN1S(=O)(=O)c1cccs1 (stereo not drawn),10µM*,?,-10%,-2%,-29,?
Cc1ccccc1NC(=O)Cn1c(=O)n(CCC(=O)NCc2ccc3c(c2)OCO3)c(=O)c2sccc21,26%[46.1 µM],-3%[46.1 µM],19%,nt,17,nt
CC=CCCN1C=C(C(=O)OCC)C(c2ccccc2)NC1=O (stereo not drawn),41%[14.2 µM],nt,nt,nt,nt,nt
OCCC1CN(Cc2cnc(-c3ccccc3)s2)CCN1C1CCCCC1 (stereo not drawn),-8%[46.1 µM],-16%,-13%,0%,?,-25%
Clc1ccccc1OCc1nnc(-c2ccccc2Br)o1,6%,?,66%,-15%,83,-8%
CCc1cc(-c2[nH]ncc2-c2ccc(OC)cc2)c(O)cc1O,?,?,11µM*,1%,-98*,4µM*
Cc1ccccc1NC(=S)N(C)Cc1cccs1,-14%[46.1 µM],1%,-5%,-10%,31,-2%
CC(=O)N1c2c(cc(Br)cc2S(=O)(=O)Nc2ccc(OC(F)(F)F)cc2)CC1C (stereo not drawn),-23%[46.1 µM],4%[46.1 µM],25%,nt,-82*,nt
COc1ccccc1C1CN(CC(=O)N2CCC(N3CCOCC3)CC2)Cc2ccccc2O1 (stereo not drawn),nt,nt,5%,nt,nt,nt
CC1CCC(C(C)C)[C@H](OC(=O)c2ccccc2)C1 (stereo partly drawn),nt,nt,3%,nt,nt,nt
CCOc1c(OC(C)=O)ccc(/C=C/c2ccc3cccc(OC)c3n2)c1[N+](=O)[O-],4%,?,12%,25%,12,10µM*
COc1ccc(-n2c(SCc3ccccc3F)nc3c([nH]c4ccccc43)c2=O)cc1,nt,6%[46.1 µM],0%,nt,-5,nt
CCN(CCO)c1ncnc2c1sc1nc(CC(C)C)c3c(c12)CC(C)(C)OC3,-19%,2%,-14%,-2%,12,14µM*
Cc1ccc(S(=O)(=O)Nc2cccc3ncccc23)s1,10µM*,8.9µM*,28µM*,-37%,nt,?
COc1ccccc1C(=O)c1cc2ccc(O)cc2oc1=O,nt,nt,7%,0%,-62*,30%
CCn1c(C)cc(C=C2C(=O)c3ccccc3C2=O)c1C,13µM*,?,-76%,-1%,32,?
Cn1c(=O)oc2cc(S(=O)(=O)NCCN3CCc4ccccc4C3)ccc21,nt,nt,5.6µM*,?,0,4%
CSCC[C@H](NC(=O)OC(C)(C)C)C(=O)N/N=C/c1ccc2nccnc2c1,3.2µM*,-12%,-11%,1%,-23,8%
CC(C)CNc1ncnc2c1ncn2[C@H]1CN(Cc2cccc3ccccc23)C[C@@H](CO)O1,nt,nt,-2%,nt,-70*,nt
CCCn1c(N)c(C(=O)CSc2nc3ccccc3s2)c(=O)[nH]c1=O,?,?,?,-3%,-66*,?
SMILES,MARV entry inh,Lassa entry inh,FMDV inh,SARS PLP yeast,HCMV inh,HCV inhibitor
Cc1n[nH]c(C)c1S(=O)(=O)N1CCCC(C(=O)Nc2nccs2)C1 (stereo not drawn),?,-1%,0%,-4%,-98*,-12%
CCc1ccc(-n2nc(CO)c(C(=O)NCCOC)n2)cc1,-11%[46.1 µM],1%[46.1 µM],13%,nt,59,nt
COCCCNc1oc(-c2ccc(COc3ccccc3C)o2)nc1C#N,?,-17%[46.1 µM],-21%,nt,-24,nt
COc1cccc(CNC(=O)[C@H]2[C@H](CO)[C@H]3Cn4c(cccc4=O)[C@@H]2N3C(=O)C2CC2)c1,nt,nt,nt,nt,-20,nt
C/C(=N\NC(=O)C12CCC(C)(C(=O)O1)C2(C)C)c1ccccc1O (stereo not drawn),nt,nt,4%,2%,-103*,?
Cc1ccc(-c2csc(=Nc3ccccc3)n2Cc2ccc3c(c2)OCO3)cc1,?,1%[46.1 µM],-18%,nt,-6,nt
CC1CCC(C(C)C)C(OC(=O)CSc2nccc(=O)[nH]2)C1 (stereo not drawn),1%,-4%,-13%,7%,-27,2%
Cc1ccc2c(c1)N(C(=O)CCC(=O)N1CCN(c3ccccn3)CC1)CC(C)O2 (stereo not drawn),nt,nt,-8%,3%,-71*,-10%
COc1ccc(-c2nc(CN3CCC(c4ccccc4)CC3)c(C)o2)cc1OC,?,-2%[46.1 µM],-15%,0%,-65*,?
CCOc1ccccc1NC(=O)Cn1c(=O)n(Cc2ccccc2)c(=O)c2c(C)c(C)sc21,-12%[46.1 µM],4%[46.1 µM],-17%,nt,-27,nt
Cc1oc2ncn(CC(C)C)c(=O)c2c1C(=O)N1CCN(c2ccc(F)cc2)CC1,nt,26%[46.1 µM],-6%,nt,3,nt
COC(=O)/C=c1\s/c(=C(/C#N)C(=O)NCc2ccco2)n(-c2ccccc2)c1=O,-4%,nt,nt,nt,nt,nt
COCC(=O)N1CCC2(CCCN(c3cccc(-c4ccccc4)c3)C2)CC1,nt,nt,-7%,nt,nt,nt
CCN(CC)S(=O)(=O)c1ccc(NC(=O)CN(c2ccccc2)S(=O)(=O)N(C)C)cc1,-6%[46.1 µM],?,-23%,nt,-89*,nt
O=C(Nc1ccccc1Cl)C1CCN(c2nc3ccccc3[nH]2)CC1,nt,-7%[46.1 µM],0%,nt,0,nt
COc1ccc(C(=O)CSc2nc(C(C)(C)C)nc3ccccc23)cc1,nt,nt,?,10%,?,4µM*
COc1ccc(CNC(=O)c2ccc(N(C)S(=O)(=O)c3ccc(C)cc3)cc2)cc1,?,?,-15%,1%,27,4.5µM*
COCCNC(=O)c1ccc2c(c1)CCN2S(C)(=O)=O,-8%[46.1 µM],4%[46.1 µM],-5%,-2%,-62*,14%
CCOC(=O)c1c(NC(N)=O)sc(C)c1C,1%,-9%,-17%,-30%,66,0.89µM*
CCN1CCN(c2cc(C)c3cc(NC(=S)NCCN(C)C)ccc3n2)CC1,?,?,9%,-1%,32,?
Cc1cc(-n2c(C)cc(C(=S)N3CCOCC3)c2C)ccc1Br,-38%,0%,?,5%,-66*,?
O=C(Cc1ccc(Cl)cc1)N/N=C/c1c(Cl)cccc1Cl,-1%,?,15%,5%,-8,5%
Cc1ccc(C(=O)CC(=O)c2cc(Cl)ccc2O)cc1,?,-73%,74%,-21%,?,13µM*
CN[C@@H]1C[C@H](c2ccc(Cl)c(Cl)c2)c2ccccc21,4.6µM*,nt,?,nt,nt,nt
Cn1nccc1C(=O)N/N=C/c1c(O)ccc2ccccc12,nt,nt,46%,-7%,-99*,0.89µM*
